Results published in PubChem BioAssay AID1745847 (National Center for Advancing Translational Sciences (NCATS), 2022).
“And” between values parts separate entries of the source, which are not always exact repeats. Equal entries are not always repeated. Hit rate of the full screen: of about 2,100 compounds, about 670 (32%) were called active. Roughly 50% stayed inconclusive and do not appear here. Calls follow the shape of the dose curve; as a rule, active = well fitted inhibition curve with a large enough effect; inconclusive = small, poorly fitted or top-dose-only effect; inactive = no such curve, though single readings can be large or run the other way. Some of the results follow.

Assay: CMV-Luciferase Counterscreen for Inhibitors of ATXN expression; also: nearly all actives have a fitted effect of over 55% in size
Conditions: HEK-293 CMV-luciferase reporter, luminescence, 24 h; series mostly up to 57.5 µM
% is scaled to controls: 0 for no effect and ±100 for the full control effect; potency is read from the fitted curve at half-maximal effect.

Compound	Potency	activity change, negative = inhibition
Cn1c(=O)c2cc(NC(=O)Nc3cccnc3)ccc2n1Cc1ccc(Cl)cc1	inactive	
CC(C)(C)c1ccc(Oc2ccc(N)cn2)cc1	3.98 µM (active)	
Nc1ccc2cc3[nH]c4cc(N)ccc4c3nc2c1		-29.2% [at 11.4 µM] (inactive)
CO[C@@]12[C@@H]3N[C@@H]3CN1C1=C(C(=O)C(N)=C(C)C1=O)[C@@H]2COC(N)=O		10.2% [at 11.4 µM] (inactive)
O=C(N/N=C/c1ccc(O)cc1O)/C(=C/c1ccccc1)CCO	1.78 µM (active)	
O=C(Nc1ccc(N2CCN(C(=O)c3ccco3)CC2)c(Cl)c1)c1cccs1	20 µM (active)	
O=c1c(Cc2ccccc2)c(O)nc2n1CCS2	inactive	
Fc1ccc2[nH]c3c(N4CCc5ccccc5C4)ncnc3c2c1	2.82 µM (active)	
C=CCc1cccc(/C=N/NC(=O)CNc2ccccc2)c1O	2 µM (active)	
COc1ccccc1NCC(=O)N/N=C/c1c(O)ccc2ccccc12	3.16 µM (active)	
Cc1cc(C)c2nc(N(CCCN(C)C)C(=O)c3ccc4c(c3)OCCO4)sc2c1	28.2 µM (active)	
CCOC(=O)c1c(NC(=O)COC(=O)CNC(=O)c2ccco2)sc(C)c1C		24.5% [at 11.4 µM] (inactive)
c1ccc(COc2ncnc3c2ncn3CCCN2CCN(Cc3cccc4ccccc34)CC2)cc1	14.1 µM (active)	
Cc1nc2ccccc2n1-c1nc(-c2ccco2)cc(C(F)(F)F)n1	inactive	
COc1ccc(/C(N)=N/OC(=O)N2CCOCC2)cc1		20.7% [at 11.4 µM] (inactive)
COc1cc(NC(=O)c2cc(-c3ccccc3)nc3c2cnn3C(C)C)cc(OC)c1OC	3.16 µM (active)	
O=C(CSc1nnc(-c2ccc(Br)cc2)o1)Nc1cccc(C(=O)O)c1	4.47 µM (active)	
Cc1c(N=C2C=CC(=O)c3ccccc32)c(=O)n(-c2ccccc2)n1C	31.6 µM (active)	
COc1cc(C(=O)N/N=C(\c2ccccc2)c2ccccn2)cc(OC)c1OC	0.398 µM (active)	
COc1cc(C(=O)NCc2ccncc2)cc(Br)c1OCc1ccccc1	3.98 µM (active)	
Cc1nc(C(F)(F)F)c(C(=O)N/N=C(\N)c2ccccn2)s1	10 µM (active)	
CCOc1ccc(-n2c(-c3ccccc3)c[n+]3c2CCCCC3)cc1	3.55 µM (active)	
Cc1ccc(NC(=O)/C=C/c2ccc(S(=O)(=O)N3CCOCC3)cc2)cc1S(=O)(=O)N(C)C	2.51 µM (active)	

Compound	Potency	activity change, negative = inhibition
CCCCOC(=O)/C=C\C(=O)NC(N)=O	14.1 µM (active)	
CCN(CC)CCCNc1nc2ccccc2c2nc(-c3ccncc3)nn12	12.6 µM (active)	
O=c1cc(Nc2ccc3c(c2)OCCO3)[nH]c(=O)n1-c1ccc(Br)cc1	inactive	
OC(c1cc(-c2cccc(Cl)c2)nc2ccccc12)C1CCCCN1 (centres undefined)	22.4 µM (active)	
COc1ccc(O)c(/C=N/NC(=O)CCC(=O)Nc2cccc(C)c2)c1	10 µM (active)	
C[n+]1c2cc(N)ccc2cc2ccc(N)cc21	8.91 µM (active) and 3.55 µM (active)	
CC(=O)N1c2ccc(S(=O)(=O)N3CCC(C(=O)N4CCN(c5ccc(Cl)cc5)CC4)CC3)cc2CC1C (centres undefined)	7.94 µM (active)	
CCn1c2ccccc2c2cc(NC(=O)COC(=O)Cc3cn4ccsc4n3)ccc21		33.4% [at 11.4 µM] (inactive)
NNC(=O)c1nc(-c2ccccc2)cc(-c2ccccc2)n1	inactive	
N#Cc1c(Oc2ccc3ccccc3c2)sc(C(=O)c2ccccc2)c1N	14.1 µM (active)	
COc1cccc(C(NC(C)=O)c2ccc3cccnc3c2O)c1 (centres undefined)	2.82 µM (active)	
COc1ccc(N(C)S(=O)(=O)c2ccc(Cl)c(C(=O)NCCc3ccc(Cl)cc3)c2)cc1	14.1 µM (active)	
O=C(CNC(=O)c1cccc(F)c1)N/N=C/c1cc(Br)ccc1OC(=O)/C=C/c1ccco1	4.47 µM (active)	
Cc1ccc2nc(NC(=O)/C=C/c3ccc4c(c3)OCO4)sc2c1	inactive	
O=c1oc2ccccc2c(O)c1Cc1cc(Cl)c2cccnc2c1O	10 µM (active)	
Cn1nnnc1Sc1ncnc2scc(-c3cccs3)c12	11.2 µM (active)	
O=C(CCCOc1ccc(Cl)cc1Cl)N/N=C/c1ccccc1O	2.51 µM (active)	
COc1cccc2c1C(=O)C=C(C)C2=O	22.4 µM (active)	
Cc1ccc(/C=N/Nc2ccnc3cc(Cl)ccc23)c(C)c1	14.1 µM (active)	
O=C(N/N=C/c1cc(Cl)ccc1O)c1ccccc1Br	8.91 µM (active)	
COc1ccc(O)c(/C=N/NC(=O)c2ccc(CSc3nc(C)cc(C)n3)cc2)c1	2.82 µM (active)	
CCc1nc2c(OCc3ccc(Cl)cc3Cl)cccn2c1N(C=O)Cc1ccc(OC)cc1	3.16 µM (active)	
Cc1cc(/C=N/n2cnnc2)c(C)n1-c1ccc(OCc2ccc(Cl)cc2Cl)cc1	12.6 µM (active)	

Compound	Potency	activity change, negative = inhibition
O=[N+]([O-])c1ccc(/C=N/N=C/c2ccc([N+](=O)[O-])o2)o1	14.1 µM (active)	
Cc1ccccc1OCC(=O)N/N=C/c1cccc2cccnc12	15.8 µM (active)	
CCC(=O)OC1(C(C)=O)CCC2C3CCC4=CC(=O)CCC4(C)C3CCC21C (centres undefined)	inactive	
CCOP(=O)(OCC)C(Cc1ccccc1)N=C(c1ccccc1)c1ccccc1 (centres undefined)	22.4 µM (active)	
O=C(Cn1c(=O)n(CC(=O)NCc2ccccc2)c2ccccc21)NCc1ccccc1	inactive	
COc1ccc(Cc2nnc(N/N=C/c3ccc(O)cc3)[nH]c2=O)cc1OC	0.891 µM (active)	
CC[C@]12c3[nH]c4ccc(Cl)cc4c3CCN1C(=O)[C@@H](CC(=O)NCC13CC4CC(CC(C4)C1)C3)C[C@@H]2C(=O)N1CCN(C(=O)C2CC2)CC1	14.1 µM (active)	
Cn1c(CO)cnc1S(=O)(=O)Cc1ccc([N+](=O)[O-])cc1	inactive	
O=C(Cc1ccccc1)N/N=C/c1cc(Br)cc(Br)c1O	2.51 µM (active)	
Cc1cccc(/C=C/C(=O)c2ccc([N+](=O)[O-])o2)c1	3.55 µM (active)	
NC(N)=N/N=C/c1ccc2cccc(OCc3ccccc3)c2n1	22.4 µM (active)	
O=C(CCCN1C(=O)/C(=C/c2ccccc2Cl)SC1=S)NNC(=O)c1ccc(Cl)cc1	3.98 µM (active)	
O=C(NN=Cc1ccccc1O)c1cccc([N+](=O)[O-])c1	3.98 µM (active)	
O=C(N/N=C/c1ccc(O)cc1O)c1ccc(CN2C(=O)c3cccc4cccc2c34)cc1	1.78 µM (active)	
CCCNC(=O)c1ccc2c(=O)c(O)c(-c3cccc(Br)c3)[nH]c2c1	20 µM (active)	
O=C(CN1CCOCC1)N/N=C/c1c(O)ccc2ccccc12	8.91 µM (active)	
Oc1[nH]c2ccc(Br)cc2c1N=NC(=S)N1CCOCC1		43.7% [at 11.4 µM] (inactive)
CN(CC(=O)Nc1ccc(Cl)c(C(F)(F)F)c1)C(=O)c1cccnc1Sc1ccccc1	inactive	
Cc1cc[n+](C(C)C(=O)c2ccc(-c3ccccc3)cc2)cc1 (centres undefined)	10 µM (active)	
Cn1cccc1/C=N/N1CCN(Cc2ccccc2Cl)CC1	inactive	
O=C(CN1CC(c2ccccc2)CC1=O)N/N=C/c1cc(Br)ccc1O (centres undefined)	10 µM (active)	
O=C(COc1nsnc1N1CCOCC1)N/N=C/c1ccccc1O	11.2 µM (active)	
CS(=O)(=O)N1CCC(Oc2cccc(C(=O)NCCCC3CCCC3)c2)CC1	14.1 µM (active)	

Compound	Potency	activity change, negative = inhibition
Cc1cc2c(N=O)c(NO)ccc2[nH]1	10 µM (active)	
CCC1=C(CC2NCCc3ccccc32)CC2c3cc(OC)c(OC)cc3CCN2C1 (centres undefined)	14.1 µM (active)	
CCn1cc(C(=O)NCCCN2CCCC(C)C2)c(=O)c2cc(S(=O)(=O)N3CCc4ccccc4C3)ccc21 (centres undefined)	inactive	
CCOc1ccccc1C(=O)Nc1ccc2nc(N3CCN(c4ncccn4)CC3)cc(C)c2c1	11.2 µM (active)	
Cc1ccc(C(C[N+](=O)[O-])Sc2ccc(N)cc2)cc1 (centres undefined)		52% [at 11.4 µM] (inactive)
CCCCC(=O)NC(c1ccc(N(CC)CC)cc1)c1ccc2cccnc2c1O (centres undefined)	0.282 µM (active)	
CCOC(=O)c1ccc(N=c2sc(C(=O)OC)cc(=O)n2-c2ccc(C(=O)OCC)cc2)cc1		-3.07% [at 11.4 µM] (inactive)
Cc1ccc(C)c(/C=C/C(=O)c2ccccc(=O)c2O)c1	inactive	
NC(=O)c1c(NC(=O)c2ccc(S(=O)(=O)N3CCOCC3)cc2)sc2c1CCCCC2		-13.6% [at 11.4 µM] (inactive)
Cc1ccc(C(=O)O)cc1N1C(=O)c2cccc3c([N+](=O)[O-])ccc(c23)C1=O	inactive	
OC(c1ccccc1)(c1nc(-c2ccc3ccccc3c2)cs1)C(F)(F)F (centres undefined)		26.4% [at 11.4 µM] (inactive)
COC1=CC(=O)C=C(OC)C1(O)CC(C)=O	inactive	
CC(=O)c1cccc(-c2cnc3c(NC=O)cc(-c4ccccc4F)cn23)c1		-18.2% [at 11.4 µM] (inactive)
N=c1c2c(n(Cc3ccc(Br)cc3)c3c1CCC3)CCCC2	0.501 µM (active)	
O=C(Nc1cccc2cccnc12)c1csc(COCCO)n1	inactive	
CCOC(=O)c1c(-c2ccccc2)oc2ccc(OCC(=O)NN)cc12	28.2 µM (active)	
CCN(CC)CCn1nc2c3c(cccc3c1=O)-c1ccccc1-2	8.91 µM (active)	
Cc1nc(-c2c(C(F)(F)F)noc2-c2ccc(O)cc2O)cs1	11.2 µM (active)	
CCC(C)(C)c1ccc(Oc2ccc(N)cc2)cc1	2 µM (active)	
Cc1ccc(/C=C2\SC(=S)N(CCCC(=O)NC3CCCC3)C2=O)cc1	2.51 µM (active)	
